The campaign covered roughly 7,900 compounds. About 400 (5.1%) showed an effect of 50% or more. The list comes from a sample in which strong results are over-represented; it also holds similar structures and randomly drawn compounds.
Target: Parkinson's disease protein 7 (PARK7/DJ1) (human, UniProt Q99497)
Assay: primary screen, percent inhibition; read as competition with a fluorescent probe by fluorescence polarization; higher = more effect of the substance
Details: 100 µM
Summary of the method: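 Covalent fragments at 100 μM final were incubated 2 h with 0.2 μM PARK7, then 20 nM probe JYQ-107 added for a further 2 h. Fluorescence polarization read at 480/520 nm; relative FP loss versus reference controls gave remaining enzyme activity.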

Sequence of Parkinson's disease protein 7 (PARK7/DJ1) (Q99497 whole entry, looked up): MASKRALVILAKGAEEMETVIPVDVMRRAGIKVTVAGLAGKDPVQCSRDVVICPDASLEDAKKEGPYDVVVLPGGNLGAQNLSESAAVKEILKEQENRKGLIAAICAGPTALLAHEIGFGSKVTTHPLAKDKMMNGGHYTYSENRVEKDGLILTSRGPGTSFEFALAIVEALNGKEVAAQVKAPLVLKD

SMILES	Inhibition %
O=C(O)Cn1nc(-c2ccc(F)cc2)oc1=O	12.4%
C=CC(=O)NCc1nnc2n1CCCC2C(F)(F)F (stereo not shown)	8.99%
O=S(=O)(F)c1ccc(C(F)(F)F)nn1	8.52%
CC1CC(Sc2nccc(C(F)(F)F)n2)C(=O)O1 (stereo not shown)	3.32%
N#CC1(CCCl)CCCCC1	3.15%
O=C(CCl)c1ccc(Cl)cc1	75.6%
O=C(CCl)c1ccc(F)c(F)c1	22.1%
O=C(CCl)N1CCCC2CCCCC21 (stereo not shown)	14.1%
CC1(C)OB(c2cccc(CN3CCCC3)c2)OC1(C)C.Cl	6.39%
O=c1[nH]nc(-c2cccs2)o1	12.1%
C=CC(=O)N1CCC(c2cccc(C(F)(F)F)c2)C1 (stereo not shown)	10.4%
Cc1conc1NS(=O)(=O)c1ccc(S(=O)(=O)F)cc1	27%
CC(C)C(=O)Nc1ccc(CNC(=O)n2ccnc2)cc1	0.0136%
CCN(Cc1ccc(OC)c(F)c1)C(=O)CCl	10%
O=C(CCl)c1ccc(NC(=O)c2ccco2)cc1	90.6%
O=C(CCl)Nc1cccc(Cl)c1	34.6%
O=C(CCl)NNC(=O)c1cccs1	7.74%
O=C(CCl)Nc1cccnc1N1CCCC1	18.8%
Cc1occc1-c1nnc(SC2CCOC2=O)n1C (stereo not shown)	12.4%
COC[C@@H]1C[C@H](OC)CN1C(=O)c1c[nH]c(C#N)c1	1.56%
O=C(CCl)Nc1ccc(-c2ccccc2)cc1	4.3%
N#Cc1ncn(CC2CCCO2)n1 (stereo not shown)	1.91%
COc1cncc(C#N)n1	9.79%

SMILES	Inhibition %
O=C(CCl)c1ccc(F)cc1	32.3%
Cc1cc(C(=O)CCl)c(C)n1Cc1ccco1	54.9%
CCOc1ccc(C(=O)CCl)cc1	84.9%
Cl.NCCN1C(=O)CSC1=O	75.6%
N#Cc1nccnc1SC1CCCC1	6.92%
CC(c1cc2ccccc2o1)N(C)C(=O)CCl (stereo not shown)	96.1%
C=CC(=O)N1CCCC2(CCCOC2)C1 (stereo not shown)	11.3%
CC(C)(C)OC(=O)N1CCOc2cccc(B3OC(C)(C)C(C)(C)O3)c2C1	3.79%
Cc1nc2c(C(=O)Nc3cccc(S(=O)(=O)F)c3)cccc2o1	43.6%
CC1(C)COCCN1Cn1nc(-c2ccccc2)oc1=O	8.59%
O=C(CCl)Nc1ccccc1S(=O)(=O)C(F)F	6.1%
COC(=O)c1ccccc1CS(=O)(=O)F	7.86%
O=C(c1cccs1)N1CCC(CS(=O)(=O)F)CC1	35.6%
C=CC(=O)NCc1ccc2c(c1)CCO2	9.41%
O=C(c1cccs1)N1CCOC(CS(=O)(=O)F)C1 (stereo not shown)	14.7%
C=CC(=O)NCCC(=O)N1c2ccccc2CCC1C (stereo not shown)	5.89%
O=C(Nc1ccc2c(c1)COC2)c1cccnc1S	2.52%
CCc1nccn1S(=O)(=O)c1cc(C)c(OC)cc1C	7.23%
CCn1c(C)cc(C(=O)CCl)c1C	56%
N#Cc1ncn(Cc2c(F)cccc2Cl)n1	0.988%
O=C1Cc2cc(C(=O)CCl)ccc2N1	81.4%
CC(C)N1CCC(NC(=O)CCl)CC1.Cl	2.57%
Cn1ccnc1C(=O)CCl	32.3%

SMILES	Inhibition %
O=C(CN1CCSC1=O)Nc1ccc2[nH]ncc2c1	60.9%
CCc1ccc(C=CS(=O)(=O)Nc2onc(C)c2C)cc1	4.3%
Cc1cc(C(=O)CCl)ccc1F	24.6%
C=CC(=O)N1CCC(CNC(C)=O)CC1	25%
CC(C)(C)C(=O)NNS(=O)(=O)c1ccc(S(=O)(=O)F)cc1	6.55%
Cc1ccc(NC(=O)CCl)cc1C	34.8%
O=C(OCc1ccccc1)N1CCCCC1CS(=O)(=O)F (stereo not shown)	16%
O=C(CCl)Nc1ccc2ccccc2c1	55.8%
O=C(CCl)N1c2ccccc2CCc2ccccc21	61%
O=c1onc(-c2cnccn2)n1Cc1cccc(F)c1	-2.87%
C#Cc1ccc(S(=O)(=O)F)cc1	14.4%
Cc1cc(C)cc(OC(=O)N2CCOCC2)c1	6.2%
O=C(CCl)Nc1ccc(F)c(Cl)c1	21.3%
CC1(C)C(=O)Nc2ccc(C(=O)CCl)cc21	32.9%
C=CCNS(=O)(=O)C=Cc1ccccc1	7.29%
NS(=O)(=O)c1cccc(S(=O)(=O)F)c1	94.3%
CN(c1ccn(C)n1)S(=O)(=O)c1ccccc1S(=O)(=O)F	97.9%
CC(C)c1nc(C#N)cs1	5.66%
O=C(Cc1ccc2c(c1)CCO2)Nc1cccc(S(=O)(=O)F)c1	94.3%
C=CC(=O)N1CCC(n2cccc2)CC1	6.94%
CC(=O)c1oc2ccccc2c1NC(=O)CCl	9.9%
COC(=O)c1ccc(S(=O)(=O)F)cc1F	4.21%
Cc1cc(C(=O)CCl)c(C)n1CC(F)(F)F	1.46%

SMILES	Inhibition %
COc1ncc(S(=O)(=O)F)cn1	31.2%
Cc1cscc1NS(=O)(=O)c1cccc(S(=O)(=O)F)c1	98.1%
CC(=O)NCCc1ccc(C(=O)CCl)cc1	70.8%
CC1(C)OB(c2cc(CN3CCCC3)ccc2F)OC1(C)C	3.85%
CN(CC(=O)Nc1ccccc1Cl)C(=O)CCl	42.3%
O=S(=O)(F)CCn1nnc(-c2ccccc2)n1	35.7%
COc1ccc(NC(=O)CCl)cc1	55.2%
CCC(NC(=O)CCl)c1ccc(Br)cc1 (stereo not shown)	5.16%
NC(=O)c1ccc(NC(=O)CCl)cc1	35.3%
C=CC(=O)N1CCc2nc(-c3ccccc3)sc2C1	16.7%
O=S(=O)(F)c1ccc(F)cc1	2.62%
CN(C)C(=O)c1csc(C(=O)CCl)c1	67.8%
O=C(CCl)Nc1cc(Cl)cc(Cl)c1	9.47%
O=C(CCl)N1c2ccccc2NC(=O)C12CCCC2	42.3%
N#CN(Cc1ccc(C(N)=O)cc1)c1ccc(F)cc1	3.09%
O=C1OCCC1N1CCOC(c2ccc(Cl)cc2)C1 (stereo not shown)	7.62%
Cc1c(C#N)c(NC(=O)CCl)n(C2CCCCC2)c1C	15.6%
O=C(CN1CCSC1=O)Nc1cn[nH]c1	11.7%
O=C(CCl)NNC(=O)C1CC1	1.1%
N#Cc1ccc(N2CCC3(CCOC3)C2)cn1 (stereo not shown)	-4.97%
C=CC(=O)N1CCNC(=O)C1	11.3%
CC1(C)NC(=O)C1(C)C	2.57%
Cc1nc(C)c(C=C(C#N)C(=O)NC(C)C)o1	3.38%

SMILES	Inhibition %
Cc1cc(C)n(CC2CCCN2C2CC(C)OC2=O)n1 (stereo not shown)	-2.43%
Cc1nc(C(C)C)oc1Cn1ccnc1C#N	8.62%
C=CC(=O)NCC1CCN(c2ccncc2)CC1	15.3%
N#CSCc1nc2ccccc2[nH]1	24.5%
C=CC(=O)NC1CC(OC)C12CCC2 (stereo not shown)	3.73%
C=CC(=O)NCc1cccnc1N1CCOCC1	4.99%
Cc1ccc(NC(=O)CCl)cc1F	48.3%
O=C(CCl)NCCc1ccsc1	27.9%
CC(CC#N)Sc1ccccc1NC(=O)CCl (stereo not shown)	10.5%
Cc1ccc(C)c(S(=O)(=O)n2nc(C)cc2C)c1	1.62%
Cc1ccc(S)nc1	7.53%
C=CC(=O)N1CC(S(=O)(=O)c2ccccc2F)C1	5.39%
N#CC(=Cc1ccco1)C(=O)Nc1nnc(C(F)F)s1	4.49%
O=C(Nc1ccc(Cl)cc1)N1CCCCC1C1OCCO1 (stereo not shown)	5.3%
Cc1ccc2ccccc2c1B(O)O	0.986%
O=C(CCl)c1ccc2[nH]c(=O)[nH]c2c1	63.2%
CS(=O)(=O)c1cccc(NC(=O)CCl)c1	7.34%
COc1ccc(C(=O)CCl)cc1F	91.7%
Cc1c(C#N)c(NC(=O)CCl)n(-c2ccc(F)cc2)c1C	1.78%
COc1ccc(Cl)cc1C(=O)NNC(=O)CCl	29.8%
O=C(CS)Nc1ccccc1	50.4%
C=CC(=O)NCc1c(C)noc1C	13.4%
Cc1cc(I)ccc1NC(=O)CCl	7.36%

SMILES	Inhibition %
C=CC(=O)N1CCS(=O)(=O)c2ccccc2C1	7.33%
Cc1ccc(NC(=O)CCl)cc1S(N)(=O)=O	17.6%
C=CC(=O)N1CC2(CCOCC2)c2ccccc21	7.61%
O=C(c1ccccc1)N1CCCC(CS(=O)(=O)F)C1 (stereo not shown)	71.4%
C=CC(=O)N(CC)C1CCS(=O)(=O)C1 (stereo not shown)	-4.06%
CCOC(=O)c1ccccc1NC(=O)CCl	7.46%
O=C(CC1SC(=O)NC1=O)Nc1ccccc1 (stereo not shown)	82.7%
N#CCCN(C(=O)CCl)c1ccccc1F	33.7%
CC1=C(C)CN(c2nccnc2C#N)CC1	26%
O=C1CCCN1CCCl	5.09%
O=C(N1CCc2sccc2C1)n1ccnc1	15.4%
C=CC(=O)NC1CC(OCC)C12CCCC2 (stereo not shown)	8.99%
CCc1nc(C)cn1S(=O)(=O)c1cc(Cl)ccc1OC	5.69%
CSC1(CNc2cccc(C#N)n2)CCC1	11.9%
C=CC(=O)NCc1cc2n(n1)CCC2	10.7%
O=C(CCl)Nc1ccc(N2CCCCC2)nc1	88.9%
C=CC(=O)N1CCOCC1c1nnc(C(C)C)o1 (stereo not shown)	10%
O=C(CCl)N1CCC(c2ccccc2)=N1	90.5%
